In PubChem BioAssay:
Values joined by “and” are separate entries in the source; they are usually repeats but may differ in a detail not shown here. Equal values may be shown once. Inconclusive results are not listed. Active and inactive are the calls of the source. Unless noted, no cut-off is given here; in the data, nearly all actives have AC50 up to about 30 µM.

How the values were obtained:
[1] = system: Hepatitis C virus NS3 helicase; assay: HCV NS3 helicase inhibitors, primary screen, biochemical, fluorescence polarization, LOPAC1280 library (AID 687035; in the data active = inhibition above about 37%); conditions: Purified HCV NS3 helicase, Cy5-dT15 ssDNA binding fluorescence polarization; stronger effect = higher value; concentration not given here
[2] = Cy5 fluorescence quenching or enhancement artefacts, artefact control for HCV NS3 helicase inhibitor project, biochemical, LOPAC1280 (AID 687037; call rule not given here); conditions: Cy5-DNA-NS3h complex fluorescence interference counterscreen
[3] = growth inhibition of DIPG glioma cells, dose response, cell-based, SU-DIPG-XVII, MIPE5.0, CellTiter-Glo, qHTS (AID 1347060; cut-off not given, nearly all actives have AC50 up to about 26 µM); conditions: SU-DIPG-XVII viability, CellTiter-Glo ATP luminescence
[4] = growth inhibition of DIPG glioma cells, dose response, cell-based, SU-DIPG-XIII, MIPE4.0, CellTiter-Glo, qHTS (AID 1347061; cut-off not given, nearly all actives have AC50 up to about 37 µM;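 note: cells exposed to compound for 48 hours before readout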); conditions: SU-DIPG-XIII viability, CellTiter-Glo ATP luminescence
[5] = growth inhibition of DIPG glioma cells, dose response, cell-based, JHH-DIPG-1, MIPE4.0, CellTiter-Glo, qHTS (AID 1347062; cut-off not given, nearly all actives have AC50 up to about 27 µM); conditions: JHH-DIPG-1 viability, CellTiter-Glo ATP luminescence
[6] = growth inhibition of DIPG glioma cells, dose response, cell-based, SU-DIPG-IV, MIPE4.0, CellTiter-Glo, qHTS (AID 1347063); conditions: SU-DIPG-IV viability, CellTiter-Glo ATP luminescence;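 note: compound exposure lasted 48 hours before the viability readout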
[7] = growth inhibition of DIPG glioma cells, dose response, cell-based, SU-DIPG-XIII, MIPE5.0, CellTiter-Glo, qHTS (AID 1347064; cut-off not given, nearly all actives have AC50 up to about 23 µM); conditions: SU-DIPG-XIII viability, CellTiter-Glo ATP luminescence
[8] = SU-DIPG-VI glioma cell viability, MIPE4.0 library, CellTiter-Glo luminescence, qHTS (AID 1347066); conditions: CellTiter-Glo ATP luminescence;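 note: cells exposed to compound for 48 hours before readout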
[9] = SU-DIPG-XXV glioma cell viability, MIPE5.0 library, qHTS (AID 1347068; cut-off not given, nearly all actives have IC50 up to about 30 µM)
[10] = viability loss in pontine glioma line – cell-based, SU-DIPG-XXV, MIPE5.0, CellTiter-Glo, qHTS, dose response (AID 1347065; cut-off not given, nearly all actives have AC50 up to about 26 µM;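 note: cells exposed to compound for 48 hours before ATP readout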); conditions: CellTiter-Glo ATP luminescence
[11] = target: ATP-dependent translocase ABCB1 (Homo sapiens) (UniProt P08183); assay: MDR1 (ABCB1) efflux transporter inhibition, cell-based (AID 377; in the data active = fluorescence slope change above about 50%); conditions: MDR1-expressing cells, fluorescent substrate accumulation slope; stronger effect = higher value; concentration not given here
Sequence of ATP-dependent translocase ABCB1 (Homo sapiens) (P08183 whole entry, looked up): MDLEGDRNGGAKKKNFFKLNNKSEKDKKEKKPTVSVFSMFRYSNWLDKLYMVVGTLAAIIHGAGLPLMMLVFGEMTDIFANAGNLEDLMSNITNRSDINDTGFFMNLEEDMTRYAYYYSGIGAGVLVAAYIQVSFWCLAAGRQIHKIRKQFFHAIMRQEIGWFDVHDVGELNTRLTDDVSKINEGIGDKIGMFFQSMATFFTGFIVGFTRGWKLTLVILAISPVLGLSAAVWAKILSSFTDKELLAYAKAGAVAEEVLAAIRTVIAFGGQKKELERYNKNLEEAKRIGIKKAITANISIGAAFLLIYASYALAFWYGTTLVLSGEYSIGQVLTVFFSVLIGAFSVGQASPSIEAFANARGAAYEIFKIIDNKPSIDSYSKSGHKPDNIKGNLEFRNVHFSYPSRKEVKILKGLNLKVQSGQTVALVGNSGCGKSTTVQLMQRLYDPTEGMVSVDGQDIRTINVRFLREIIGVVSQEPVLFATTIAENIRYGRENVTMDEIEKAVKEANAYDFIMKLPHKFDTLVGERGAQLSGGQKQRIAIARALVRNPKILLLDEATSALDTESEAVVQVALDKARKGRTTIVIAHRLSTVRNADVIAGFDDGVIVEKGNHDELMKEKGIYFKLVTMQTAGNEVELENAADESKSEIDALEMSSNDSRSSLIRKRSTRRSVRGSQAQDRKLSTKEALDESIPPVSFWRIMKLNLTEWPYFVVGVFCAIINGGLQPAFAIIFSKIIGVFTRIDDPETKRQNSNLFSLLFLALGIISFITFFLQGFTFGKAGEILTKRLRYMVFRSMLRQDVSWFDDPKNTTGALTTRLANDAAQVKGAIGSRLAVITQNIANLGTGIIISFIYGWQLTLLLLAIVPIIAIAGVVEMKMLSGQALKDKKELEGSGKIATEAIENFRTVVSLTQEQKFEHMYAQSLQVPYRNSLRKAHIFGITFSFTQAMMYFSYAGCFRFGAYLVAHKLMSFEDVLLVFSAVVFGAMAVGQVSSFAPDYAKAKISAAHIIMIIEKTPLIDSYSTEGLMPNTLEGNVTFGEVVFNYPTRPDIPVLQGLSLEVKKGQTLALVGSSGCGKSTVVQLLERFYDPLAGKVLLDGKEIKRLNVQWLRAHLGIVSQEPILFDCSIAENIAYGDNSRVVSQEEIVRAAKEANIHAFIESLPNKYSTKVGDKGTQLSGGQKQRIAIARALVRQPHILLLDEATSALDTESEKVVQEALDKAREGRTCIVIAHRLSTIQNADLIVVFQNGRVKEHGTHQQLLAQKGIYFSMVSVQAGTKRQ

O=c1c(O)c(-c2ccc(O)cc2O)oc2cc(O)cc(O)c12
inactive: inhibition [1] -4% | fluorescence ratio (interference) [2] 1 | outcome [3] | outcome [4] | outcome [5] | outcome [6] | outcome [7] | outcome [8] | outcome [9]

COc1ccc(-c2cc(=O)c3c(O)cc(O)cc3o2)cc1O
active: AC50 [4] 11.8 µM | AC50 [8] 10.5 µM

O=C1C[C@@H](c2ccc(O)cc2)Oc2cc(O)cc(O)c21
inactive: outcome [3] | outcome [4] | outcome [5] | outcome [6] | outcome [10] | outcome [8] | outcome [9]

C1CCc2nnnn2CC1
inactive: inhibition [1] -2% | fluorescence ratio (interference) [2] 1
active: fluorescence slope change [11] 136%

CC1=C(/C=C/C(C)=C/C=C/C(C)=C/C=C/C=C(C)/C=C/C=C(C)/C=C/C2=C(C)CCCC2(C)C)C(C)(C)CCC1
inactive: outcome [4] | outcome [5] | outcome [8] | outcome [9]

O=C(CCc1ccc(O)cc1)c1c(O)cc(O)cc1O[C@@H]1O[C@H](CO)[C@@H](O)[C@H](O)[C@H]1O
inactive: outcome [4] | outcome [5] | outcome [6] | outcome [7] | outcome [10] | outcome [8] | outcome [9]

COc1ccc(C(C)=O)c(O)c1
active: AC50 [4] 0.0132 µM

O=C(/C=C/c1ccc(O)cc1)c1ccc(O)cc1O
inactive: inhibition [1] 0% | fluorescence ratio (interference) [2] 0.9 | outcome [3]

O=C(/C=C/C=C/c1ccc2c(c1)OCO2)N1CCCCC1
inactive: outcome [3] | outcome [4] | outcome [5] | outcome [6] | outcome [7] | outcome [10] | outcome [8] | outcome [9]
active: fluorescence slope change [11] 92.2%

CN1C2CCC1CC(OC(=O)C(CO)c1ccccc1)C2 (centres undefined)
inactive: inhibition [1] 0% and -1% | fluorescence ratio (interference) [2] 0.9 and 1.1 | outcome [4] | outcome [5] | outcome [7] | outcome [10] | outcome [8] | outcome [9]

c1ccc2c(Cc3c[nH]c4ccccc34)c[nH]c2c1
inactive: outcome [3] | outcome [7] | outcome [10] | outcome [8] | outcome [9]

COc1cc(O)c2c(c1)C(=O)c1cc(C)cc(O)c1C2=O
inactive: outcome [4] | outcome [5] | outcome [8]

O=C(/C=C/c1ccc(O)c(O)c1)OCCc1ccccc1
inactive: inhibition [1] -2% | fluorescence ratio (interference) [2] 1

Cc1cc(O)c2c(c1)C(=O)c1cc(O)cc(O)c1C2=O
inactive: inhibition [1] 0% | fluorescence ratio (interference) [2] 1 | outcome [4] | outcome [5] | outcome [7] | outcome [8]

CCCc1nn(C)c2c(=O)[nH]c(-c3cc(S(=O)(=O)N4CCN(C)CC4)ccc3OCC)nc12
inactive: outcome [3] | outcome [5] | outcome [6] | outcome [7] | outcome [9]
